Experimental data reported in the supplement of paper PMC10037445.
In all, about 2,900 compounds were measured (“NF-kB SEAP reporter activity, fold change vs agonist alone”: median about 0.99, highest 2% from about 2.6 on). For the sample, the highest values were picked, then their nearest neighbours and some compounds at random.

Columns and labels:
[1] = test system: RAW-Dual; test: NF-kB SEAP reporter activity, fold change vs agonist alone; higher = enhanced NF-kB activity
Procedure, shortened: (§1)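 After 50 nL of library stock was delivered by pin tool to RAW-Dual macrophages (50,000 cells/well, DMEM, 384-well plates), a PRR agonist was added 1 h later and the plates were kept at 37 °C, 5% CO2. Twenty hours later, IRF was read from supernatant by QuantiLuc luminescence and NF-κB by QuantiBlue absorbance at 620 nm. Reporter activity is stated as fold change over agonist-alone wells. Wells with IncuCyte confluency under 70% of agonist controls in both mask sets were counted as cytotoxic.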

[2] = test system: RAW-Dual; test: NF-kB SEAP reporter activity, fold change vs agonist alone; cytotoxicity flag (confluency mask): not cytotoxic; higher = enhanced NF-kB activity
Procedure, shortened: as §1

[3] = test system: RAW-Dual; test: NF-kB SEAP reporter activity, fold change vs agonist alone; cytotoxicity flag (confluency mask): cytotoxic (confluency <70% of control); higher = enhanced NF-kB activity
Procedure, shortened: as §1

[4] = library stock concentration (final ~1000-fold dilution): 10 mM, cytotoxicity flag (confluency mask): not cytotoxic, agonist: MPLA (TLR4) […]
[5] = agonist: ODN 1826 (TLR9) 0.5 ug/mL
[6] = agonist: Pam2CSK4 (TLR2/6) 0.1 ug/mL
[7] = agonist: Pam3CSK4 (TLR2/1) 0.1 ug/mL
[8] = library stock concentration (final ~1000-fold dilution): 10 mM, cytotoxicity flag (confluency mask): not cytotoxic, agonist: Imiquimod (TLR7) […]

## CC1(C)SC2C(NC(=O)C(N)c3ccccc3)C(=O)N2C1C(=O)OCOC(=O)C1N2C(=O)CC2S(=O)(=O)C1(C)C (configuration not stated)
[1]; [4]
  NF-kB SEAP reporter activity: 1.07

## CC1(C)SC2C(NC(=O)C(N)c3ccccc3)C(=O)N2C1C(=O)OCOC(=O)C1N2C(=O)CC2S(=O)(=O)C1(C)C (configuration not stated) (library stock concentration (final ~1000-fold dilution): 10 mM)
[2]; agonist: LPS (TLR4) 0.1 ug/mL
  NF-kB SEAP reporter activity: 1.06
[2]; [5]
  NF-kB SEAP reporter activity: 0.886
[2]; [6]
  NF-kB SEAP reporter activity: 1.16
[2]; [7]
  NF-kB SEAP reporter activity: 0.993

## CC(Oc1ccc2c(c1)OCCn1cc(-c3ncnn3C(C)C)nc1-2)C(N)=O (configuration not stated)
[1]; [8]
  NF-kB SEAP reporter activity: 0.585
[1]; [4]
  NF-kB SEAP reporter activity: 1.4

## CC(Oc1ccc2c(c1)OCCn1cc(-c3ncnn3C(C)C)nc1-2)C(N)=O (configuration not stated) (library stock concentration (final ~1000-fold dilution): 10 mM)
[2]; agonist: LPS (TLR4) 0.1 ug/mL
  NF-kB SEAP reporter activity: 2.07
[2]; [5]
  NF-kB SEAP reporter activity: 1.1
[2]; [6]
  NF-kB SEAP reporter activity: 0.894
[2]; [7]
  NF-kB SEAP reporter activity: 1.41

## Cc1nc(-c2cn3c(n2)-c2ccc(-c4cnn(C(C)(C)C(N)=O)c4)cc2OCC3)n(C(C)C)n1
[1]; [8]
  NF-kB SEAP reporter activity: 0.619
[1]; [4]
  NF-kB SEAP reporter activity: 1.84

## Cc1nc(-c2cn3c(n2)-c2ccc(-c4cnn(C(C)(C)C(N)=O)c4)cc2OCC3)n(C(C)C)n1 (library stock concentration (final ~1000-fold dilution): 10 mM)
[2]; agonist: LPS (TLR4) 0.1 ug/mL
  NF-kB SEAP reporter activity: 2.74
[2]; [5]
  NF-kB SEAP reporter activity: 1.31
[2]; [6]
  NF-kB SEAP reporter activity: 0.996
[2]; [7]
  NF-kB SEAP reporter activity: 1.15

## OCC1OC(c2ccc(F)c(Cc3cc4ccccc4s3)c2)C(O)C(O)C1O (configuration not stated) (library stock concentration (final ~1000-fold dilution): 10 mM)
[2]; agonist: LPS (TLR4) 0.1 ug/mL
  NF-kB SEAP reporter activity: 1.07
[2]; [5]
  NF-kB SEAP reporter activity: 0.948
[2]; [6]
  NF-kB SEAP reporter activity: 1.15
[2]; [7]
  NF-kB SEAP reporter activity: 1.17

## OCC1OC(c2ccc(F)c(Cc3cc4ccccc4s3)c2)C(O)C(O)C1O (configuration not stated)
[1]; [8]
  NF-kB SEAP reporter activity: 1.06
[1]; [4]
  NF-kB SEAP reporter activity: 1.04

## Nc1ccn(C2CSC(CO)O2)c(=O)n1 (configuration not stated) (library stock concentration (final ~1000-fold dilution): 10 mM)
[2]; agonist: LPS (TLR4) 0.1 ug/mL
  NF-kB SEAP reporter activity: 0.862
[2]; [5]
  NF-kB SEAP reporter activity: 1.03
[2]; [6]
  NF-kB SEAP reporter activity: 0.999
[2]; [7]
  NF-kB SEAP reporter activity: 1.11

## Nc1ccn(C2CSC(CO)O2)c(=O)n1 (configuration not stated)
[1]; [8]
  NF-kB SEAP reporter activity: 0.893
[1]; [4]
  NF-kB SEAP reporter activity: 1.04

## COC1CCC(N2C(=O)CNc3ncc(-c4ccc(C(C)(C)O)nc4)nc32)CC1 (configuration not stated)
[1]; [8]
  NF-kB SEAP reporter activity: 0.711
[1]; [4]
  NF-kB SEAP reporter activity: 0.53

## COC1CCC(N2C(=O)CNc3ncc(-c4ccc(C(C)(C)O)nc4)nc32)CC1 (configuration not stated) (library stock concentration (final ~1000-fold dilution): 10 mM)
[2]; agonist: LPS (TLR4) 0.1 ug/mL
  NF-kB SEAP reporter activity: 0.463
[2]; [5]
  NF-kB SEAP reporter activity: 0.349
[2]; [6]
  NF-kB SEAP reporter activity: 0.719
[2]; [7]
  NF-kB SEAP reporter activity: 0.458

## CC(NC(=O)C(=O)Nc1ccccc1C(C)(C)C)C(=O)NC(CC(=O)O)C(=O)COc1c(F)c(F)cc(F)c1F (configuration not stated) (library stock concentration (final ~1000-fold dilution): 10 mM)
[2]; agonist: LPS (TLR4) 0.1 ug/mL
  NF-kB SEAP reporter activity: 0.607
[2]; [5]
  NF-kB SEAP reporter activity: 1.25
[2]; [6]
  NF-kB SEAP reporter activity: 0.912
[2]; [7]
  NF-kB SEAP reporter activity: 1.17

## CC(NC(=O)C(=O)Nc1ccccc1C(C)(C)C)C(=O)NC(CC(=O)O)C(=O)COc1c(F)c(F)cc(F)c1F (configuration not stated)
[1]; [8]
  NF-kB SEAP reporter activity: 1.15
[1]; [4]
  NF-kB SEAP reporter activity: 0.848

## CCOC(=O)Nc1cc(-c2ccc(C)c(NS(C)(=O)=O)c2)nn2c(C)nnc12
[1]; [8]
  NF-kB SEAP reporter activity: 1.43
[1]; [4]
  NF-kB SEAP reporter activity: 2.52

## CCOC(=O)Nc1cc(-c2ccc(C)c(NS(C)(=O)=O)c2)nn2c(C)nnc12 (library stock concentration (final ~1000-fold dilution): 10 mM)
[2]; agonist: LPS (TLR4) 0.1 ug/mL
  NF-kB SEAP reporter activity: 3.81
[2]; [5]
  NF-kB SEAP reporter activity: 1.93
[2]; [6]
  NF-kB SEAP reporter activity: 0.828
[2]; [7]
  NF-kB SEAP reporter activity: 1.44

## CCOC(=O)C1=CC(OC(CC)CC)C(NC(C)=O)C(N)C1 (configuration not stated)
[1]; library stock concentration (final ~1000-fold dilution): 2 mM, cytotoxicity flag (confluency mask): not cytotoxic, agonist: Imiquimod (TLR7) […]
  NF-kB SEAP reporter activity: 0.848
[1]; library stock concentration (final ~1000-fold dilution): 2 mM, cytotoxicity flag (confluency mask): not cytotoxic, agonist: MPLA (TLR4) […]
  NF-kB SEAP reporter activity: 1.03

## CCOC(=O)C1=CC(OC(CC)CC)C(NC(C)=O)C(N)C1 (configuration not stated) (library stock concentration (final ~1000-fold dilution): 2 mM)
[2]; agonist: LPS (TLR4) 0.1 ug/mL
  NF-kB SEAP reporter activity: 1.17
[2]; [5]
  NF-kB SEAP reporter activity: 1.08
[2]; [6]
  NF-kB SEAP reporter activity: 1.16
[2]; [7]
  NF-kB SEAP reporter activity: 1.11

## N#Cc1cnc(Nc2cc(NCC3CNCCO3)c(C(F)(F)F)cn2)cn1 (configuration not stated) (library stock concentration (final ~1000-fold dilution): 10 mM)
[2]; agonist: LPS (TLR4) 0.1 ug/mL
  NF-kB SEAP reporter activity: 1.37
[2]; [5]
  NF-kB SEAP reporter activity: 1.25
[2]; [6]
  NF-kB SEAP reporter activity: 1.34
[2]; [7]
  NF-kB SEAP reporter activity: 1.5

## N#Cc1cnc(Nc2cc(NCC3CNCCO3)c(C(F)(F)F)cn2)cn1 (configuration not stated)
[1]; [8]
  NF-kB SEAP reporter activity: 1.66
[1]; [4]
  NF-kB SEAP reporter activity: 0.936

## CS(=O)c1ccc(-c2nc(-c3ccc(F)cc3)c(-c3ccncc3)[nH]2)cc1 (configuration not stated) (library stock concentration (final ~1000-fold dilution): 10 mM)
[2]; agonist: LPS (TLR4) 0.1 ug/mL
  NF-kB SEAP reporter activity: 2.27
[2]; [5]
  NF-kB SEAP reporter activity: 0.762
[2]; [6]
  NF-kB SEAP reporter activity: 0.716
[2]; [7]
  NF-kB SEAP reporter activity: 1.02

## COc1ccc2cc(-c3[nH]c(-c4ccc(S(C)=O)cc4)nc3-c3ccncc3)ccc2c1 (configuration not stated) (library stock concentration (final ~1000-fold dilution): 10 mM)
[2]; agonist: LPS (TLR4) 0.1 ug/mL
  NF-kB SEAP reporter activity: 3.42
[2]; [5]
  NF-kB SEAP reporter activity: 2.22
[2]; [6]
  NF-kB SEAP reporter activity: 1.74
[2]; [7]
  NF-kB SEAP reporter activity: 2.04

## CS(=O)c1ccc(-c2nc(-c3ccc(F)cc3)c(-c3ccncc3)[nH]2)cc1 (configuration not stated)
[1]; [8]
  NF-kB SEAP reporter activity: 1.52
[1]; [4]
  NF-kB SEAP reporter activity: 1.61

## COc1ccc2cc(-c3[nH]c(-c4ccc(S(C)=O)cc4)nc3-c3ccncc3)ccc2c1 (configuration not stated)
[1]; [8]
  NF-kB SEAP reporter activity: 1.81
[1]; [4]
  NF-kB SEAP reporter activity: 2.57

## CCS(=O)(=O)N1CCN(c2ccc(Nc3ncc(C(N)=O)c(NC4CC4)n3)cc2)CC1.Cl
[1]; library stock concentration (final ~1000-fold dilution): 10 mM, cytotoxicity flag (confluency mask): cytotoxic (confluency <70% of control), agonist: Imiquimod (TLR7) […]
  NF-kB SEAP reporter activity: 0.23
[1]; library stock concentration (final ~1000-fold dilution): 10 mM, cytotoxicity flag (confluency mask): cytotoxic (confluency <70% of control), agonist: MPLA (TLR4) […]
  NF-kB SEAP reporter activity: 0.398

## CCS(=O)(=O)N1CCN(c2ccc(Nc3ncc(C(N)=O)c(NC4CC4)n3)cc2)CC1.Cl (library stock concentration (final ~1000-fold dilution): 10 mM)
[3]; agonist: LPS (TLR4) 0.1 ug/mL
  NF-kB SEAP reporter activity: 0.273
[3]; [5]
  NF-kB SEAP reporter activity: 0.218
[3]; [6]
  NF-kB SEAP reporter activity: 0.0746
[3]; [7]
  NF-kB SEAP reporter activity: 0.121
